According to publication PMC7862700, “An all-to-all approach to the identification of sequence-specific readers for epigenetic DNA modifications on cytosine”:

What was measured:
Experiment in all cases: DAPPL (digital affinity profiling via proximity ligation, sequencing); 10 mM Tris-HCl pH 7.5, 50 mM NaCl, 1 mM DTT, 4% glycerol, room temperature, 30 min; GST-TFs on glutathione beads, 16-mer random dsDNA library, 0.1% formaldehyde crosslink after washing; high values mean tight binding
FLI1 = molecular target: T1, FLI1 (Homo sapiens, UniProt Q01543 1-452); conditions: protein: recombinant; tags: N-terminal GST; dsDNA, one strand shown
T1 sequence: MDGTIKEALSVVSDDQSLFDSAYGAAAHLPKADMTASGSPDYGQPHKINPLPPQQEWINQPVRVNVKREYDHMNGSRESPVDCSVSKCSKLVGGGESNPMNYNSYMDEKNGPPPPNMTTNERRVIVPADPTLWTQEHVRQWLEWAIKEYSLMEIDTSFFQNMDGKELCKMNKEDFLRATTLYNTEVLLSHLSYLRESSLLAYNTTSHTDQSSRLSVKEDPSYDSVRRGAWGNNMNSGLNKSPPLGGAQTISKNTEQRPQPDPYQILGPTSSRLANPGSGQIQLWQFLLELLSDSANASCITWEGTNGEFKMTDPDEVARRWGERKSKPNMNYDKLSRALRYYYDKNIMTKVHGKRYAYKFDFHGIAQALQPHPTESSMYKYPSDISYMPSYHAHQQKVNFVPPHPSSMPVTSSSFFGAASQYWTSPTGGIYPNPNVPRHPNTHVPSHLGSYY
Outline: (§1)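 The binding signal reported is, for every hexamer, its read frequency for a factor over its read frequency for the tag-only sample. Reads came from pools of yeast-expressed, GST-fused human transcription factors on glutathione beads, barcoded with DNA and mixed with that sample, which were incubated with 200 nmole of a random double-stranded 16-mer DNA library in Tris/NaCl/DTT/glycerol buffer at room temperature for 30 min. After washing, the pools were crosslinked with 0.1% formaldehyde, proximity-ligated with BsaI/T4 ligase for 1 h at 37 °C, PCR-amplified and sequenced on an Illumina NextSeq500.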

ELK1 = molecular target: T2, ELK1 (Homo sapiens, UniProt P19419 1-428); conditions: protein: recombinant; tags: N-terminal GST; dsDNA, one strand shown
T2 sequence: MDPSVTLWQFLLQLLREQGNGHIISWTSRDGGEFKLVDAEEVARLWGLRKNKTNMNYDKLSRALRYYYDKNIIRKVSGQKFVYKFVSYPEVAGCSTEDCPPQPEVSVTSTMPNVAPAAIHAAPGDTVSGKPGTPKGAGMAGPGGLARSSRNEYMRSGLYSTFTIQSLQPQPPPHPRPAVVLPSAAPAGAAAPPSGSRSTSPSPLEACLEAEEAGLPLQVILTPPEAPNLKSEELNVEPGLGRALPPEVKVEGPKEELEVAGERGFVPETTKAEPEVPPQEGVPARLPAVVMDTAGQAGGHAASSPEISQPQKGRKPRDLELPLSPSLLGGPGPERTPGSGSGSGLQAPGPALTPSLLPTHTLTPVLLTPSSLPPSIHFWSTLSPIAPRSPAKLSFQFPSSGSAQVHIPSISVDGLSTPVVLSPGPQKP
Outline: as §1

ELF1 = ELF1 (Homo sapiens, UniProt P32519 1-619); conditions: protein: recombinant; tags: N-terminal GST; dsDNA, one strand shown
Chain of ELF1 (P32519 whole entry): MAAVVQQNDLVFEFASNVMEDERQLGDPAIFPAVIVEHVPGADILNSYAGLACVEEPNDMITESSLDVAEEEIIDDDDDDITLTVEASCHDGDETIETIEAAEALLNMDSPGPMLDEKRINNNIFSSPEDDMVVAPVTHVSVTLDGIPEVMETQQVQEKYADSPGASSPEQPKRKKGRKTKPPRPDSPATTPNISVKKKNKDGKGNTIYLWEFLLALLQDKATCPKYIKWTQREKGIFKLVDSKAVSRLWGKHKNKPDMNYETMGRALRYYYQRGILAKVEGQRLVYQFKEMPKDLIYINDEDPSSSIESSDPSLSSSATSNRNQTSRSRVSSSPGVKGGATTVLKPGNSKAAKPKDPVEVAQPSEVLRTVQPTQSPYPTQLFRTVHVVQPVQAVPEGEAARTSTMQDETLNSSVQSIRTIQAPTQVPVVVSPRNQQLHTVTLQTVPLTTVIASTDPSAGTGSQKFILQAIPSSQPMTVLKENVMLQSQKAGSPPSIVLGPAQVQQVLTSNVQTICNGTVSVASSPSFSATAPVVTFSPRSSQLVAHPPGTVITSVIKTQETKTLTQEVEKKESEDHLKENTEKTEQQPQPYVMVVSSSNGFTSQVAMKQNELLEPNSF
Outline: as §1

EHF = molecular target: T3, EHF (Homo sapiens, UniProt Q9NZC4 1-300); conditions: protein: recombinant; tags: N-terminal GST; dsDNA, one strand shown
T3 sequence: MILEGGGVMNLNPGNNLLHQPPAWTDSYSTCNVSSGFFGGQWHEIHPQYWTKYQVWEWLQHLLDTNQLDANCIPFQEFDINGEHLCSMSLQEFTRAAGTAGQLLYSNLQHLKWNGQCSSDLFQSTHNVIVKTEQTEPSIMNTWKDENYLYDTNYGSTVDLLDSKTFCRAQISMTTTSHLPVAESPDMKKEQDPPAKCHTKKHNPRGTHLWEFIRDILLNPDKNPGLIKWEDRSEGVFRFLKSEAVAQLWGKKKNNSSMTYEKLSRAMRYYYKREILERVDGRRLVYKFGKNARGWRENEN
Outline: as §1

SPI1 = SPI1 (Homo sapiens, UniProt P17947 1-270); conditions: protein: recombinant; tags: N-terminal GST; dsDNA, one strand shown
Outline: as §1

FEV = molecular target: T4, FEV (Homo sapiens, UniProt Q99581 1-238); conditions: protein: recombinant; tags: N-terminal GST; dsDNA, one strand shown
T4 sequence: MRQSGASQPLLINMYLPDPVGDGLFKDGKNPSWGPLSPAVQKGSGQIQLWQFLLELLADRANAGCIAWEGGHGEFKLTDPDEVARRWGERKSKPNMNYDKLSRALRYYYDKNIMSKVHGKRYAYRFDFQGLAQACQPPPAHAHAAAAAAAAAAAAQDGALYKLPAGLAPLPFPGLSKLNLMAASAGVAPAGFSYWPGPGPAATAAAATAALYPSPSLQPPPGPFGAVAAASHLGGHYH
Outline: as §1

ETV5 = ETV5 (Homo sapiens, UniProt P41161 1-510); conditions: protein: recombinant; tags: N-terminal GST; dsDNA, one strand shown
Chain of ETV5 (P41161 whole entry): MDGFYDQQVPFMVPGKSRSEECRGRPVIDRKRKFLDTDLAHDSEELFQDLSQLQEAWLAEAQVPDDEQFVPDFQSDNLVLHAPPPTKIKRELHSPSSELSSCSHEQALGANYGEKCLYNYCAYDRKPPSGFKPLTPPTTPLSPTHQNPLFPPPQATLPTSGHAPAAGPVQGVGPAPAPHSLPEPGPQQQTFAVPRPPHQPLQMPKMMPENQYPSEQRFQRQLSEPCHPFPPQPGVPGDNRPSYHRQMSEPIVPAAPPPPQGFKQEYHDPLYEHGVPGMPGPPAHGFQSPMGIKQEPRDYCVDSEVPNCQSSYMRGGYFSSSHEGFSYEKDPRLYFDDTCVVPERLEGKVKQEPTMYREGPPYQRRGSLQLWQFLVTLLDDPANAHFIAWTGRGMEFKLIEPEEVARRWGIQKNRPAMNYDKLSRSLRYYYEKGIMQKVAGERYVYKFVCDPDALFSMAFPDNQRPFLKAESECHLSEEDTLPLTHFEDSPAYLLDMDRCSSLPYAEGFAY
Outline: as §1

HSF1 = HSF1 (Homo sapiens, UniProt Q00613 1-529); conditions: protein: recombinant; tags: N-terminal GST; chain copies: 3; dsDNA, one strand shown
Chain of HSF1 (Q00613 whole entry): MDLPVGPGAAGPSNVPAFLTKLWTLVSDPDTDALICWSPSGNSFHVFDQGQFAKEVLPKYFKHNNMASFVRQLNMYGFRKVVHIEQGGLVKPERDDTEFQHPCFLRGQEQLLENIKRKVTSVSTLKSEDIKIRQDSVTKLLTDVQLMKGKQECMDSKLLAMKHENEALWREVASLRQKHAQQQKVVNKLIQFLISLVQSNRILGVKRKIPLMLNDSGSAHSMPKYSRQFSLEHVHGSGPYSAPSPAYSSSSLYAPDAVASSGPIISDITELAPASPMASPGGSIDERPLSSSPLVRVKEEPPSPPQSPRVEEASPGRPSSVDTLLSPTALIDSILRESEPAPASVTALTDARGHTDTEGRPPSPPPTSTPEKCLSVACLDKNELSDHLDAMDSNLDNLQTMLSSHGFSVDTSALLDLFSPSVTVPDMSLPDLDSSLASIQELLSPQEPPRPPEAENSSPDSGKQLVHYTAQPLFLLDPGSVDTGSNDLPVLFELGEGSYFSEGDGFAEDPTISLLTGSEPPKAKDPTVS
Outline: as §1

SPIC = molecular target: T5, SPIC (Homo sapiens, UniProt Q8N5J4 1-248); conditions: protein: recombinant; tags: N-terminal GST; dsDNA, one strand shown
T5 sequence: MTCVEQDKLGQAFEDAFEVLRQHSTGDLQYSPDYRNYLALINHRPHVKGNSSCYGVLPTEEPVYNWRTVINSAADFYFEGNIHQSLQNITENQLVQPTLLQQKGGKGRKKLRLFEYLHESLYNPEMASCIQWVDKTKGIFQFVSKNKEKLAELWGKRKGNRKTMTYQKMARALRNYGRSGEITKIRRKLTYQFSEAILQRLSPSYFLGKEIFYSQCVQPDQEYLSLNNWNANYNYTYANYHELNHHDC
Outline: as §1

ELF4 = ELF4 (Homo sapiens, UniProt Q99607 1-663); conditions: protein: recombinant; tags: N-terminal GST; dsDNA, one strand shown
Chain of ELF4 (Q99607 whole entry): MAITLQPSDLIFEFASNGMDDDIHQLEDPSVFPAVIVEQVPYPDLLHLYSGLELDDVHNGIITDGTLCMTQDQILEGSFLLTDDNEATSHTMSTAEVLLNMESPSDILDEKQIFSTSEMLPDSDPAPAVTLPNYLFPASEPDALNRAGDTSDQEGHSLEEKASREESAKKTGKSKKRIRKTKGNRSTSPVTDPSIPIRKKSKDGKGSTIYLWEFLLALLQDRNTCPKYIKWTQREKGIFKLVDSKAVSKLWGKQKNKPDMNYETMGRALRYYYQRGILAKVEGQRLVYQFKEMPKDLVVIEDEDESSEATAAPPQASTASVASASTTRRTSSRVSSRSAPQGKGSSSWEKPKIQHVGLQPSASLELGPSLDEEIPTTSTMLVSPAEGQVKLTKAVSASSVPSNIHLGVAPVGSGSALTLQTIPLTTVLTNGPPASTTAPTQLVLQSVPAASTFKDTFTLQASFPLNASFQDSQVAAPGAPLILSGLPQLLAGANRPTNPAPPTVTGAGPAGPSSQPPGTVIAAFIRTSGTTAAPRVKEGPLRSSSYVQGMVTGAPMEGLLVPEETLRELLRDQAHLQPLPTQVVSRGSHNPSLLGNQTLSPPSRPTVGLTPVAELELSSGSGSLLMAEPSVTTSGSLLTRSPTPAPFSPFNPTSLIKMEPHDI
Outline: as §1

ELK4 = molecular target: T6, ELK4 (Homo sapiens, UniProt P28324-2 1-405); conditions: protein: recombinant; tags: N-terminal GST; dsDNA, one strand shown
T6 sequence: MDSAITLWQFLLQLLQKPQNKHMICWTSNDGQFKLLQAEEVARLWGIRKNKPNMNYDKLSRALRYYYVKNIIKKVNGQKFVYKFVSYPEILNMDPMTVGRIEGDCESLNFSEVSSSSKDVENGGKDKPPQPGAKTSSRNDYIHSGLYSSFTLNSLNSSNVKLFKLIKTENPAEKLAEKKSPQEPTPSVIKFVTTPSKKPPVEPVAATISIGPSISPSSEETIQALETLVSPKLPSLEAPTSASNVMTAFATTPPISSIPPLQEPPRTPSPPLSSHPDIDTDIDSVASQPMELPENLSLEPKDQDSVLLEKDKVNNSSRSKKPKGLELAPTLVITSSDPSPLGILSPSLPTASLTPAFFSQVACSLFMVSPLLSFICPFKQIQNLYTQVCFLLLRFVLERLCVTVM
Outline: as §1

ETV2 = molecular target: T7, ETV2 (Homo sapiens, UniProt O00321 1-342); conditions: protein: recombinant; tags: N-terminal GST; dsDNA, one strand shown
T7 sequence: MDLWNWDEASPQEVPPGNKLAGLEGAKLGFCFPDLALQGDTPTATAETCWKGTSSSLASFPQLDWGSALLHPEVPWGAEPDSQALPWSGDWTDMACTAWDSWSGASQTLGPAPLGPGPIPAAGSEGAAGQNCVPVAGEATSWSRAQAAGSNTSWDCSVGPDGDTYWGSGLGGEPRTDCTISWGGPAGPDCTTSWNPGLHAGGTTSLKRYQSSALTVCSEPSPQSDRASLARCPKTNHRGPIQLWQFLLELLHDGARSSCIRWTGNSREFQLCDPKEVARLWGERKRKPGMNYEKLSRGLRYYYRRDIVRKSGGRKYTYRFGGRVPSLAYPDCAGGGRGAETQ
Outline: as §1

ELF3 = molecular target: T8, ELF3 (Homo sapiens, UniProt P78545 1-371); conditions: protein: recombinant; tags: N-terminal GST; dsDNA, one strand shown
T8 sequence: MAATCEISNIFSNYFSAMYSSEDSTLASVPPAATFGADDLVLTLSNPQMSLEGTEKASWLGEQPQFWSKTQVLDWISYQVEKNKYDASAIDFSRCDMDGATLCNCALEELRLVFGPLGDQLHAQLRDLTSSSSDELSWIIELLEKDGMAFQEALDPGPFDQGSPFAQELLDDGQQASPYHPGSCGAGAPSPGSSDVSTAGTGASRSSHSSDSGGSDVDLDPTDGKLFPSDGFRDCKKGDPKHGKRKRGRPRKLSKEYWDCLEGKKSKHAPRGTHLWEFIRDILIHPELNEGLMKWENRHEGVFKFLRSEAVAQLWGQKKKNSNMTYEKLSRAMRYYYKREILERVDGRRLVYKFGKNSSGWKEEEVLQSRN
Outline: as §1

ETV1 = ETV1 (Homo sapiens, UniProt P50549 1-477); conditions: protein: recombinant; tags: N-terminal GST; dsDNA, one strand shown
Chain of ETV1 (P50549 whole entry): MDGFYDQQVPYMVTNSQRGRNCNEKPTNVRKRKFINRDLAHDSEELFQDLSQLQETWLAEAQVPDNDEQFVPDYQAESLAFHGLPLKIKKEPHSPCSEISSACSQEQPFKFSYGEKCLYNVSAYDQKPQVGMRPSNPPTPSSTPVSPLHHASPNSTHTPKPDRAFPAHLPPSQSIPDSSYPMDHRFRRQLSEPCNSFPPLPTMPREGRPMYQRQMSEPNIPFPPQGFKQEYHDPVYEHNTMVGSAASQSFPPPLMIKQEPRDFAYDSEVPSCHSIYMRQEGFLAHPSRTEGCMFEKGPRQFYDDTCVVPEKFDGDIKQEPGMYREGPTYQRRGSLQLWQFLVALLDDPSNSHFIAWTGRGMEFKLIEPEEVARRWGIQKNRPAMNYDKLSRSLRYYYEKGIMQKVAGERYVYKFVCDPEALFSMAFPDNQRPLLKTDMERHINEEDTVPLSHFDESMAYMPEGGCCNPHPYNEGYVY
Outline: as §1

GABPA = molecular target: T9, GABPA (Homo sapiens, UniProt Q06546 1-454); conditions: protein: recombinant; tags: N-terminal GST; dsDNA, one strand shown
T9 sequence: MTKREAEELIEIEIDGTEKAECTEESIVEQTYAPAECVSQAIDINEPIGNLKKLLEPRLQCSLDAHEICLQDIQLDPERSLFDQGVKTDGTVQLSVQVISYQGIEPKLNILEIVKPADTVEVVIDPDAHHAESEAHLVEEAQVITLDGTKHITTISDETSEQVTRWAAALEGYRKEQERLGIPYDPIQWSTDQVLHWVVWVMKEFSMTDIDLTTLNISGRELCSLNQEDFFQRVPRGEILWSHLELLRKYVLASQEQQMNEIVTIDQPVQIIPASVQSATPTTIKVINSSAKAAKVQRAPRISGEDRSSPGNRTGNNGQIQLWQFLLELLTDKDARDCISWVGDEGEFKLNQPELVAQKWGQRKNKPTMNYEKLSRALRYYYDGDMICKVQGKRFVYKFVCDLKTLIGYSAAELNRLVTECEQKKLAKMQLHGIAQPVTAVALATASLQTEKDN
Outline: as §1

ERG = molecular target: T10, ERG (Homo sapiens, UniProt P11308 1-479); conditions: protein: recombinant; tags: N-terminal GST; dsDNA, one strand shown
T10 sequence: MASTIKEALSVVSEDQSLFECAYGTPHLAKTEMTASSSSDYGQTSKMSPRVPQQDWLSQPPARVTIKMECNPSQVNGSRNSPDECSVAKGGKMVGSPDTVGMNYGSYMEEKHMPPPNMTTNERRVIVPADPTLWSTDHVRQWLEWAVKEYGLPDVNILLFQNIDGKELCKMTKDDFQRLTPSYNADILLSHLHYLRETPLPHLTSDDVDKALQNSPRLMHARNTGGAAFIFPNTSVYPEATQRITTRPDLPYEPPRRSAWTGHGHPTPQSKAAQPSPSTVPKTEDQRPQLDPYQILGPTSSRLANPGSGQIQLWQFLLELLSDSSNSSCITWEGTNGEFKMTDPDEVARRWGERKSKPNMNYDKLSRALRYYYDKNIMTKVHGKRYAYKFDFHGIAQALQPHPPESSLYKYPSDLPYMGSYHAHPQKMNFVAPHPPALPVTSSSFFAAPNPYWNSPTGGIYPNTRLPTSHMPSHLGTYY
Outline: as §1

ELK3 = molecular target: T11, ELK3 (Homo sapiens, UniProt P41970 1-407); conditions: protein: recombinant; tags: N-terminal GST; dsDNA, one strand shown
T11 sequence: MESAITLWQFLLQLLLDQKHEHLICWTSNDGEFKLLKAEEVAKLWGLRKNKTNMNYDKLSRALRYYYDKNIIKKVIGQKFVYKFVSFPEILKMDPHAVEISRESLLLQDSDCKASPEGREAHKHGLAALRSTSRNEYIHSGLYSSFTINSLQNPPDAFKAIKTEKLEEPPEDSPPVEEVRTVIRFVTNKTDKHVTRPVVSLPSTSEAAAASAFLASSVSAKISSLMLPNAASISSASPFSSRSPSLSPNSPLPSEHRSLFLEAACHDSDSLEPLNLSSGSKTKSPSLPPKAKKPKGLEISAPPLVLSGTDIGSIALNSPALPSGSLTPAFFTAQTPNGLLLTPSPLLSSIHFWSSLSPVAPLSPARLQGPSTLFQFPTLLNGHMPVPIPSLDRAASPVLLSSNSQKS
Outline: as §1

Sequence	binding signal (FLI1)	binding signal (ELK1)	binding signal (ELF1)	binding signal (EHF)	binding signal (SPI1)	binding signal (FEV)	binding signal (ETV5)	binding signal (HSF1)	binding signal (SPIC)	binding signal (ELF4)	binding signal (ELK4)	binding signal (ETV2)	binding signal (ELF3)	binding signal (ETV1)	binding signal (GABPA)	binding signal (ERG)	binding signal (ELK3)
TGAAAA	1.06 fold enrichment (6-mer frequency, TF over GST control)	1.03 fold enrichment (6-mer frequency, TF over GST control)	1.04 fold enrichment (6-mer frequency, TF over GST control)	1.08 fold enrichment (6-mer frequency, TF over GST control)	1.23 fold enrichment (6-mer frequency, TF over GST control)	1.06 fold enrichment (6-mer frequency, TF over GST control)	1.02 fold enrichment (6-mer frequency, TF over GST control)	1.14 fold enrichment (6-mer frequency, TF over GST control)	1.11 fold enrichment (6-mer frequency, TF over GST control)	1.11 fold enrichment (6-mer frequency, TF over GST control)	1.08 fold enrichment (6-mer frequency, TF over GST control)	1.08 fold enrichment (6-mer frequency, TF over GST control)	1.08 fold enrichment (6-mer frequency, TF over GST control)	1.01 fold enrichment (6-mer frequency, TF over GST control)	–	–	–
CGCTAG	1.07 fold enrichment (6-mer frequency, TF over GST control)	1.06 fold enrichment (6-mer frequency, TF over GST control)	1.04 fold enrichment (6-mer frequency, TF over GST control)	1.12 fold enrichment (6-mer frequency, TF over GST control)	1.09 fold enrichment (6-mer frequency, TF over GST control)	1.06 fold enrichment (6-mer frequency, TF over GST control)	1.02 fold enrichment (6-mer frequency, TF over GST control)	1.29 fold enrichment (6-mer frequency, TF over GST control)	1.03 fold enrichment (6-mer frequency, TF over GST control)	1.11 fold enrichment (6-mer frequency, TF over GST control)	1.09 fold enrichment (6-mer frequency, TF over GST control)	1.19 fold enrichment (6-mer frequency, TF over GST control)	1.01 fold enrichment (6-mer frequency, TF over GST control)	1.03 fold enrichment (6-mer frequency, TF over GST control)	1.09 fold enrichment (6-mer frequency, TF over GST control)	1.03 fold enrichment (6-mer frequency, TF over GST control)	1.3 fold enrichment (6-mer frequency, TF over GST control)
